Bioassay records as filed in PubChem.
A selection: hits, their analogues and other compounds. The true share with any hit is near 10%.
CtBP-E1A inh – qHTS Assay for Inhibitors of the CtBP/E1A Interaction. CtBP / adenovirus E1A interaction (AlphaScreen). AlphaScreen GST-E1A/His-CtBP binding, 1536-well; stronger effect = lower value. activity change, % (test concentration not listed). 340,000 compounds, 0.49% hits; in the data active = activity change below about -65%; inconclusive = mostly about -30% to -63%; note: % is set by controls: 0 for no effect and ±100 for the full control effect
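Protein mix (5X: 125 nM each GST-E1A, His-CtBP) was incubated with pinned compound 2 h at 37 deg C in dark, in 50 mM Tris pH 8.0 buffer with 300 mM NaCl. Glutathione donor and nickel acceptor beads followed; AlphaScreen signal read after 1 h.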
HP1b binding inh – HTS for Inhibitors of HP1-beta Chromodomain Interactions with Methylated Histone Tails; AlphaScreen HP1-beta / biotin-H3K9me3 peptide binding; AID 540317, 2011; 390,000 compounds, 0.56% hits; Potency, µM (series often up to 114 µM), inactives show top-dose activity change, negative = inhibition, hits mostly inhibitors; Chromobox protein homolog 1 (Homo sapiens), P83916; note: potency is the fitted concentration of half-maximal effect; nearly all actives have a fitted effect of over 70% in size
Target sequence (P83916 whole entry, looked up): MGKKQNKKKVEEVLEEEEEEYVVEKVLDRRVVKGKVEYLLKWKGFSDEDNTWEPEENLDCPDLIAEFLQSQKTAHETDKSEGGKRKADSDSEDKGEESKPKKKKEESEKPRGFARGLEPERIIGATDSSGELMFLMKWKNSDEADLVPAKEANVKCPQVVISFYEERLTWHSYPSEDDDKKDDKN
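HP1-beta protein (50 nM final) preincubated 30 min at room temperature with biotinylated H3(1-18)K9me3 peptide (50 nM) in PBS pH 7.4, 0.01% Tween-20, then compound added for 30 min. AlphaScreen streptavidin donor/nickel chelate acceptor beads (10 ug/mL final), 30 min dark, luminescence read.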
BAZ2B block – qHTS Assay for Inhibitors of BAZ2B | AlphaScreen BAZ2B-H3K14Ac peptide displacement | Potency, µM (top dose mostly 114 µM), without a hit: top-dose activity change, negative = inhibition, hits mostly inhibitors | 360,000 compounds, 4.4% hits; note: potency is the fitted concentration of half-maximal effect; % is set by controls: 0 for no effect and ±100 for the full control effect; nearly all actives have a fitted effect of over 60% in size
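Multi-concentration screen (max 110 uM) measuring displacement of acetylated histone H3 peptide from BAZ2B by AlphaScreen, using 50 nM protein, 50 nM peptide and 10 ug/mL streptavidin donor plus Ni-chelate acceptor beads.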
G9a inh – qHTS Assay for Inhibitors of Histone Lysine Methyltransferase G9a; Histone-lysine N-methyltransferase EHMT2 (Homo sapiens), Q96KQ7; G9a H3K9 monomethylation, AlphaScreen, 2 h; Potency, µM (highest dose often 102 µM), without a hit: top-dose activity, negative = inhibition, actives largely listed as inhibitors; 350,000 compounds, 8.8% hits; AID 504332, 2011; note: potency is the fitted concentration of half-maximal effect; % is set by controls: 0 for no effect and ±100 for the full control effect; nearly all actives have a fitted effect of over 75% in size
Target sequence (Q96KQ7 913-1193 limits assumed): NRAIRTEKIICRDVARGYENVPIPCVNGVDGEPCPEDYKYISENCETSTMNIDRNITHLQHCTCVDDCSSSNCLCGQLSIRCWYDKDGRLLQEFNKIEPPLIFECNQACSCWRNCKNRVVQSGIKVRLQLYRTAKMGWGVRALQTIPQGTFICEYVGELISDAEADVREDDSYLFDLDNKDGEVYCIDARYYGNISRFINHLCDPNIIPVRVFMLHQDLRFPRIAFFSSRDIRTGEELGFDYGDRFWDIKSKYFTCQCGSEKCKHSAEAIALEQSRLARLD
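Enzyme 20 nM + cpd, 15 min RT; add b-H3K9 pep 500 nM / SAM 20 uM; 2 h RT; anti-H3K9me1 Ab 0.5 ug/mL + SA donor / anti-rabbit acceptor beads 20 ug/mL each, 10 min; AlphaScreen read.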
Six1-Eya2 blk – qHTS Assay for Inhibitors of the Six1/Eya2 Interaction | Homeobox protein SIX1 (Homo sapiens) + Protein phosphatase EYA2 (Homo sapiens), … | AlphaScreen GST-Six1/His-Eya2 binding, biochemical; stronger effect = lower value | activity change, % (no concentration beside the values) | 360,000 compounds, 0.56% hits | AID 651725, 2012; in the data active = activity change below about -65%; inconclusive = mostly about -30% to -63%; note: % is set by controls: 0 for no effect and ±100 for the full control effect
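Six1/Eya2 binding was read as AlphaScreen signal after compounds were pinned into GST-Six1 plus His-tagged Eya2 (5X stock 250/500 nM) in pH 8.0 Tris/NaCl/TCEP buffer, beads added, then incubated 1 h, 37 C, dark.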
JMJD2A Tudor – qHTS Assay for Inhibitors of JMJD2A-Tudor Domain. AlphaScreen JMJD2A-Tudor / H3K4me3 peptide binding. Potency, µM (titrated, usually from 114 µM), inactives show at the highest dose activity change, negative = inhibition, hits mostly inhibitors. 390,000 compounds, 4.4% hits. Lysine-specific demethylase 4A (Homo sapiens), O75164. AID 504339, 2011; note: potency is the fitted concentration of half-maximal effect; % is set by controls: 0 for no effect and ±100 for the full control effect; nearly all actives have a fitted effect of over 50% in size
The depositor's hits bear a star; [ ] = remark or other dose. Unless noted, calls come from the whole dose curve; as a rule, active = well fitted inhibition curve with a large enough effect; inconclusive = small, poorly fitted or top-dose-only effect; inactive = no such curve, though single readings can be large or run the other way.

Results for CC(=O)Nc1ccc(/C(N=Nc2ccccc2)=N/N=C(N)N)cc1 ?
CtBP-E1A inh: 0.9; HP1b binding inh: inconclusive; Six1-Eya2 blk: inconclusive; JMJD2A Tudor: inconclusive

Results for CCCS(=O)(=O)c1c(S(=O)(=O)CCC)c2c(C)cccn2c1C(=O)OC ?
CtBP-E1A inh: -10.6; HP1b binding inh: -16.4%; BAZ2B block: 7.4%[57.1 µM]; G9a inh: 31.6µM*; Six1-Eya2 blk: -2.8; JMJD2A Tudor: inconclusive

Results for CCOc1cc(/C=C/c2cc(C(=O)O)c3ccccc3n2)ccc1OC ?
CtBP-E1A inh: 9.5; HP1b binding inh: 47.1%; BAZ2B block: 12.5%; G9a inh: 70.8µM*; Six1-Eya2 blk: -20.9; JMJD2A Tudor: 2.1%

Results for CCCCCC(=O)Nc1ccc(-c2csc(N)n2)cc1 ?
CtBP-E1A inh: 3.9; HP1b binding inh: 24.8%; BAZ2B block: inconclusive; G9a inh: 39.8µM*; Six1-Eya2 blk: -8.0; JMJD2A Tudor: -29.3%

What do the screens show for `O=C(c1ccc(Cl)c(S(=O)(=O)NCc2cccnc2)c1)N1CCCC1`?
HP1b binding inh: 29.9%; BAZ2B block: 3.7%; G9a inh: 13.5%[2.33 µM]; Six1-Eya2 blk: 13.9; JMJD2A Tudor: 0.7%

How did CCC(=O)N1CCN(c2ccc(NC(=O)COc3ccccc3Cl)cc2)CC1 do in these assays?
CtBP-E1A inh: 5.1; HP1b binding inh: 26.3%; BAZ2B block: -7.8%; G9a inh: 15.8µM*; Six1-Eya2 blk: -2.6; JMJD2A Tudor: -25.0%

What do the screens show for `O=c1c(-c2cccs2)nc2cnc(N3CCNCC3)nc2n1C1CC1`?
G9a inh: 4.9%[0.501 µM]

How did O=C(N/N=C/C(Cl)=C/c1ccccc1)c1cnccn1 do in these assays?
CtBP-E1A inh: -92.3*; HP1b binding inh: 48.9%; BAZ2B block: 6.0%; G9a inh: -3.2%[59 µM]; Six1-Eya2 blk: inconclusive; JMJD2A Tudor: -7.6%[11.4 µM]

Results for CSc1ccc(CCNC(=O)Cn2ncn3c(cc4ccccc43)c2=O)cc1 ?
HP1b binding inh: 48.0%; BAZ2B block: -13.9%; G9a inh: 1.1%[59 µM]; JMJD2A Tudor: -0.4%

What do the screens show for `O=C(CNC(=O)c1cccs1)OCc1c(F)cccc1Cl`?
CtBP-E1A inh: 3.5; HP1b binding inh: -6.3%; BAZ2B block: -2.1%; G9a inh: -2.0%; Six1-Eya2 blk: 4.4; JMJD2A Tudor: -6.5%

Results for Cc1ccc(C2=NC(=O)/C(=C/c3cc(O)c(O)c(Br)c3)S2)cc1 ?
CtBP-E1A inh: inconclusive; HP1b binding inh: 3.16µM*; BAZ2B block: 3.55µM*; G9a inh: 2.24µM*; Six1-Eya2 blk: -29.7; JMJD2A Tudor: 5.01µM*

Results for COc1cc(C2C=C(Nc3ccccc3)C(=O)N2c2ccccc2)ccc1O (stereo not drawn) ?
CtBP-E1A inh: -22.6; HP1b binding inh: -2.8%; BAZ2B block: inconclusive; G9a inh: 50.1µM*; Six1-Eya2 blk: -7.5; JMJD2A Tudor: inconclusive

How did NNc1nc(Nc2ccccc2)nc(N2CCCCC2)n1 do in these assays?
CtBP-E1A inh: 6.6; HP1b binding inh: 18.5%; BAZ2B block: 79.4µM*; G9a inh: -6.8%; Six1-Eya2 blk: -13.7; JMJD2A Tudor: inconclusive

Results for Cc1coc2cc3oc(=O)c(CC(=O)NCc4cccc(Cl)c4)c(C)c3cc12 ?
HP1b binding inh: 16.0%; BAZ2B block: -4.0%; G9a inh: -32.5%[59 µM]; JMJD2A Tudor: -12.6%

What do the screens show for `COC(CNC(=O)C1CC(=O)N(CCc2ccc(C)cc2)C1)OC` (stereo not drawn)?
HP1b binding inh: 24.6%; BAZ2B block: 11.8%; G9a inh: 12.1%; Six1-Eya2 blk: 6.2; JMJD2A Tudor: -3.0%

How did CCOCc1nc2nc(Cl)c(Cl)nc2[nH]1 do in these assays?
CtBP-E1A inh: 3.2; Six1-Eya2 blk: 9.6

How did O=C(CCCCn1c(=S)[nH]c2ccsc2c1=O)NCc1ccco1 do in these assays?
CtBP-E1A inh: -11.7; HP1b binding inh: -14.7%; BAZ2B block: -31.9%; G9a inh: 22.4µM*; Six1-Eya2 blk: -1.2; JMJD2A Tudor: 25.1µM*

What do the screens show for `C=C1C(=O)N(C)CCC1C(CC)C(=O)OC` (stereo not drawn)?
CtBP-E1A inh: 5.0; Six1-Eya2 blk: 7.5

What do the screens show for `CCOC(=O)C(=CNc1ccc2c(c1)CCN2C(C)=O)C(=O)OCC`?
CtBP-E1A inh: -10.4; HP1b binding inh: 41.6%; BAZ2B block: 2.9%; G9a inh: 4.9%; Six1-Eya2 blk: -5.4; JMJD2A Tudor: -8.1%

What do the screens show for `CCOC(=O)N1C2=NC(C(=O)OC)=C(C(=O)OC)[C@@H]3N(C)c4ccc(OC)cc4[C@]23C[C@H]1C(=O)OC`?
CtBP-E1A inh: -6.7; HP1b binding inh: 24.6%; Six1-Eya2 blk: -5.2; JMJD2A Tudor: -12.4%

What do the screens show for `O=C(Nc1nnc(C2=COCCO2)o1)c1ccc(F)cc1`?
CtBP-E1A inh: inconclusive; HP1b binding inh: 39.6%; BAZ2B block: 22.4µM*; Six1-Eya2 blk: inconclusive; JMJD2A Tudor: 56.2µM*

What do the screens show for `CCOc1ccccc1C(=O)NCC(=O)NCC(c1ccc(OC)cc1)N1CCOCC1` (stereo not drawn)?
CtBP-E1A inh: 2.0; HP1b binding inh: -5.6%; BAZ2B block: -4.7%; G9a inh: -0.6%[0.501 µM]; Six1-Eya2 blk: 6.5; JMJD2A Tudor: -15.0%

Results for COc1ccccc1C(=O)N=Nc1c(O)[nH]c2ccc([N+](=O)[O-])cc12 ?
HP1b binding inh: 15.9%; BAZ2B block: inconclusive; G9a inh: 13.4%; Six1-Eya2 blk: inconclusive; JMJD2A Tudor: -29.1%

How did Cn1c(Cn2c3ccccc3c3ccccc32)n[nH]c1=S do in these assays?
HP1b binding inh: 23.1%; BAZ2B block: -3.5%; G9a inh: 7.94µM*; Six1-Eya2 blk: 0.0; JMJD2A Tudor: -9.6%

What do the screens show for `C[C@@H](NC(=O)[C@@H]1CCCN1C(=O)[C@@H]1CCCN1)c1ccccc1`?
CtBP-E1A inh: -0.2; Six1-Eya2 blk: -5.6
